For eight compounds, growth results are on record in PubChem BioAssay (NCI).

About 83,000 compounds went through this panel and 20% of them were active in at least one assay; those are over-represented in the sample as a whole.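 Cell lines were cultured in 96-well plates, exposed to a single compound concentration, and assessed for percent growth 48 hours later.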 A number with no mark means an inactive call. The source made the active and inactive calls. Rule for the calls: active = growth percent below 10; inactive = the rest.

Test systems include NCI-H23 lung; NCI-H226 lung; NCI-H322M lung; HOP-62 NSCLC; NCI-H460 lung; HOP-92 NSCLC; NCI-H522 lung; A549/ATCC NSCLC; 786-0 renal; COLO 205 colon; DU-145 prostate; K-562 leukemia; MALME-3M melanoma; MDA-MB-231 breast; RXF 393 renal; SF-268 CNS; SF-295 CNS; UACC-257 melanoma; M14 melanoma.
Holding throughout (experiment): NCI-60 one-dose screen, 48 h (100 = growth as untreated, 0 = no growth, -100 = all killed)
Conditions in all cases: 10 µM unless noted

`Clc1cccc(Nc2nc(Nc3cnc4ccccc4c3)c3[nH]cnc3n2)c1`: the growth was 84.3% in the assay with NCI-H23 lung; 72.3% with NCI-H226 lung; 89.1% in the assay on NCI-H322M lung; 59.9% in the assay on HOP-62 NSCLC; 61.1% in the assay with NCI-H460 lung; 7.57% (active) in the assay with HOP-92 NSCLC. Moreover, the growth is 61.9% in the assay with NCI-H522 lung; 74.4% in the assay with A549/ATCC NSCLC; 109% in the assay with 786-0 renal; 79.8% with COLO 205 colon; 82.6% in the assay on DU-145 prostate; 81.5% in the assay on K-562 leukemia. For the same compound, the growth in the assay on MALME-3M melanoma is 116%; with MDA-MB-231 breast, 47.7%; in the assay with RXF 393 renal it was 69.7%; in the assay with SF-268 CNS it was 82.4%; with SF-295 CNS, 94.6%; in the assay on UACC-257 melanoma it was 81.7%. In addition, in the assay on M14 melanoma, the growth was 88%.
With `O=C(CN1CCOCC1)Nc1ccc(Cn2nnc3c2C(=O)c2nnn(Cc4ccc(NC(=O)CN5CCOCC5)cc4)c2C3=O)cc1`, the growth in the assay with NCI-H23 lung is -21.1% (active); in the assay with NCI-H226 lung, -27.4% (active); in the assay with NCI-H322M lung it was -3.02% (active); in the assay on HOP-62 NSCLC, -38.6% (active); in the assay with NCI-H460 lung, 5.66% (active); in the assay with HOP-92 NSCLC, -36.9% (active). The growth in the assay with NCI-H522 lung was -43% (active); in the assay on A549/ATCC NSCLC it was -11.9% (active); in the assay on 786-0 renal it was 12.1%; in the assay with COLO 205 colon, -83.9% (active); with DU-145 prostate it was -76.7% (active); in the assay with K-562 leukemia it was 0.148% (active). Besides, the growth is -81.6% (active) with MALME-3M melanoma; -9.32% (active) in the assay on MDA-MB-231 breast; -18.7% (active) with RXF 393 renal; -5.75% (active) in the assay with SF-268 CNS; -44.9% (active) with SF-295 CNS; -95.2% (active) in the assay with UACC-257 melanoma. For the same compound, the growth in the assay with M14 melanoma was -90.4% (active).
Consider `Cc1[nH]n(-c2ccccc2)c2nc3nncc3c(-c3ccc(Cl)cc3)c12`, for which the growth in the assay with NCI-H23 lung is 103%; in the assay with NCI-H226 lung, 104%; in the assay with NCI-H322M lung, 114%; with HOP-62 NSCLC, 110%; in the assay on NCI-H460 lung, 102%; with HOP-92 NSCLC, 76.2%. Further, the growth in the assay on NCI-H522 lung was 105%; in the assay with A549/ATCC NSCLC, 84.9%; in the assay with 786-0 renal it was 100%; in the assay on COLO 205 colon, 111%; in the assay on DU-145 prostate it was 103%; in the assay with K-562 leukemia, 95.8%. Also, the growth in the assay on MALME-3M melanoma is 132%; with MDA-MB-231 breast, 106%; in the assay with RXF 393 renal, 107%; in the assay with SF-268 CNS, 98.9%; in the assay with SF-295 CNS, 105%; in the assay with UACC-257 melanoma, 101%. For the same compound, in the assay on M14 melanoma, the growth was 114%.
Regarding `CC1=C(NCCN2CCCC2)C(=O)c2c(OCc3ccc(F)c(Cl)c3)cccc2C1=O`, the growth was 69.8% with NCI-H23 lung; 90.4% in the assay with NCI-H226 lung; 64.3% with NCI-H322M lung; 68.8% with HOP-62 NSCLC; 57.7% with NCI-H460 lung; 57.1% with HOP-92 NSCLC. Also, the growth in the assay with NCI-H522 lung was 76%; in the assay with A549/ATCC NSCLC, 78.3%; in the assay with 786-0 renal, 63.6%; in the assay with COLO 205 colon, 69.5%; in the assay with DU-145 prostate, 84.3%; with K-562 leukemia, 17%. Moreover, the growth in the assay on MALME-3M melanoma was 44.3%; in the assay with MDA-MB-231 breast, 59.1%; with RXF 393 renal, 71.8%; with SF-268 CNS, 70.5%; in the assay on SF-295 CNS, 45.6%; in the assay on UACC-257 melanoma, -63.9% (active). The growth with M14 melanoma is -73.7% (active).
Consider `CC(=O)C1=C(O)C=C2Oc3c(C(=O)/C=C/c4c(Cl)cccc4Cl)c(O)c(C)c(O)c3[C@]2(C)C1=O`, for which the growth was -37.9% (active) in the assay on NCI-H23 lung; -41.2% (active) with NCI-H226 lung; -25.9% (active) in the assay on NCI-H322M lung; -48.6% (active) with HOP-62 NSCLC; 0.581% (active) in the assay on NCI-H460 lung; -24.9% (active) in the assay with HOP-92 NSCLC. Further, the growth is -30.4% (active) with NCI-H522 lung; -46.1% (active) in the assay on A549/ATCC NSCLC; -39.3% (active) in the assay on 786-0 renal; -59.1% (active) in the assay with COLO 205 colon; 6.3% (active) with DU-145 prostate; -26.7% (active) in the assay on K-562 leukemia. In addition, the growth in the assay with MALME-3M melanoma is -67.7% (active); with MDA-MB-231 breast, -63.4% (active); in the assay on RXF 393 renal, -48.9% (active); in the assay with SF-268 CNS, -20.4% (active); in the assay on SF-295 CNS it was -37% (active); in the assay on UACC-257 melanoma it was -37% (active). In the assay with M14 melanoma, the growth was -10.9% (active).
As to `CCN(CC)CCCCNc1ccc(NCCCCN(CC)CC)c2c1C(=O)c1ccccc1C2=O`, the growth with NCI-H23 lung was 77.5%; in the assay with NCI-H226 lung it was 113%; in the assay with NCI-H322M lung it was 110%; with HOP-62 NSCLC, 101%; in the assay on NCI-H460 lung, 57.4%; in the assay on HOP-92 NSCLC it was 55.5%. In addition, the growth in the assay with NCI-H522 lung is 96.6%; with A549/ATCC NSCLC it was 56.6%; in the assay on 786-0 renal, 82%; in the assay on COLO 205 colon, 76.1%; in the assay with DU-145 prostate, 94.1%; in the assay on K-562 leukemia, 1.87% (active). For the same compound, the growth was 132% with MALME-3M melanoma; 80.5% in the assay on MDA-MB-231 breast; 74.9% with RXF 393 renal; 101% with SF-268 CNS; 110% in the assay with SF-295 CNS; 97.9% in the assay with UACC-257 melanoma. The growth in the assay on M14 melanoma was -36.6% (active).
`COc1cc(OC)c(/C=C/S(=O)(=O)Cc2cnc(OC)c(N)c2)c(OC)c1`: the growth is 30.8% in the assay with NCI-H23 lung; 64.3% with NCI-H226 lung; 33.2% in the assay on NCI-H322M lung; 23.8% with HOP-62 NSCLC; 9.05% (active) in the assay on NCI-H460 lung; 85.9% in the assay on HOP-92 NSCLC. In addition, the growth was -2.15% (active) with NCI-H522 lung; 9.4% (active) in the assay on A549/ATCC NSCLC; 16.2% in the assay on 786-0 renal; -49.2% (active) in the assay on COLO 205 colon; 1.99% (active) in the assay on DU-145 prostate; 9.4% (active) with K-562 leukemia. Further, the growth is 67.3% with MALME-3M melanoma; 11.9% in the assay on MDA-MB-231 breast; 45.5% with RXF 393 renal; 38% in the assay on SF-268 CNS; 2.57% (active) with SF-295 CNS; 62.4% with UACC-257 melanoma. The growth in the assay with M14 melanoma is 10.1%.
Regarding `O=C(/C=C/c1cc2ccccc2[nH]c1=O)/C=C/c1cc2ccccc2[nH]c1=O`, the growth with NCI-H23 lung is -41.6% (active); in the assay with NCI-H226 lung, -30.3% (active); with NCI-H322M lung, 86.9%; in the assay on HOP-62 NSCLC, 0.443% (active); with NCI-H460 lung, -36.7% (active); in the assay with HOP-92 NSCLC it was 68.7%. Further, the growth in the assay with NCI-H522 lung was -51.1% (active); with A549/ATCC NSCLC, -8% (active); in the assay with 786-0 renal, -59.5% (active); with COLO 205 colon, -11.6% (active); in the assay on DU-145 prostate, 10.1%; in the assay on K-562 leukemia, 1.78% (active). The growth with MALME-3M melanoma was -24.8% (active); in the assay with MDA-MB-231 breast, -6.36% (active); in the assay on RXF 393 renal, -91.8% (active); with SF-268 CNS it was -36% (active); in the assay with SF-295 CNS, 4.04% (active); with UACC-257 melanoma, -31.9% (active). Further, in the assay with M14 melanoma, the growth is -45.4% (active).
